Bioassay records: PubChem, National Center for Advancing Translational Sciences (NCATS)
Hits are enriched below; roughly 11% of the tested compounds scored in any of these assays.
hNpr1 antagonist = antagonists of human natriuretic peptide receptor Npr1 | Potency, µM (series often up to 46.3 µM), inactives show top-dose activity change, negative = inhibition, usual class: inhibitors | HEK293 hNpr1 GloSensor cGMP, ANP-stimulated luminescence | P16066 | hit rate 1.6% among 76,000; calls by dose curve; note: % is set by controls: 0 for no effect and ±100 for the full control effect; nearly all actives have a fitted effect of over 60% in size
Target sequence (P16066 whole entry, looked up): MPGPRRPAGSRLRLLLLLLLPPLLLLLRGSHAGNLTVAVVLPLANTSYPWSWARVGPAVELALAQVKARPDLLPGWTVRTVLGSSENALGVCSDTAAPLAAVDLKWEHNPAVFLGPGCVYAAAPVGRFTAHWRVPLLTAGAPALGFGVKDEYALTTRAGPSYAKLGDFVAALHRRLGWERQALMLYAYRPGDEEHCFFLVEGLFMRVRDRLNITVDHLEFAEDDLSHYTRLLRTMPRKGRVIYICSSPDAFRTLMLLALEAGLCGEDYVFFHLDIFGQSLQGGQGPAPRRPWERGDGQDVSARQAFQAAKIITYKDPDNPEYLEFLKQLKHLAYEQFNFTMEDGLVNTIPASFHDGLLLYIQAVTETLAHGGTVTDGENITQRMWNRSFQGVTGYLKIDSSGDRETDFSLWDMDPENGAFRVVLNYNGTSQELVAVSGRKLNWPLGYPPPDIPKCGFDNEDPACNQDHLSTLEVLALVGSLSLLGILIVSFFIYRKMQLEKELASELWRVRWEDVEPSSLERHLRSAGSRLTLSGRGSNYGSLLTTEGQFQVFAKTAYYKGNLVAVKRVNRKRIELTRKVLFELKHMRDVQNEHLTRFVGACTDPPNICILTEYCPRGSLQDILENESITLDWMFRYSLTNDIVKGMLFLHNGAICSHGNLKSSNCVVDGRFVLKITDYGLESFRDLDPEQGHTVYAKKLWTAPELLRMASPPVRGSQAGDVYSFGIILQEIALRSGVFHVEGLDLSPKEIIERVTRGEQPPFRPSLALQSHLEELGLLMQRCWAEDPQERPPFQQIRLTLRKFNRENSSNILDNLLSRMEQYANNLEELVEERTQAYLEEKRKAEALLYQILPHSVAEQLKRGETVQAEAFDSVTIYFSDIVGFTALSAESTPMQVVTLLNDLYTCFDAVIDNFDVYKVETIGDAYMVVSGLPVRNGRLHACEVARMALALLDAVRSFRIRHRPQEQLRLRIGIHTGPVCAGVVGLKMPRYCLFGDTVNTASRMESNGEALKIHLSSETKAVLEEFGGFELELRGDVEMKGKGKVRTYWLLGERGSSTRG
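Compound pre-incubated 30 min at room temperature on GloSensor-loaded HEK293 cells stably carrying hNpr1 and the pGS-40F cGMP biosensor. Stimulation uses hNppA at 0.1 nM final; luminescence is taken at baseline and 20 min post-agonist.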
FLuc inh-1 = inhibitors of firefly (Photinus pyralis) luciferase; P08659; purified P. pyralis luciferase, luminescence, biochemical; Potency, µM (highest dose often 115 µM), most hits filed as inhibitors; hit rate 2.5% among 76,000; note: % is set by controls: 0 for no effect and ±100 for the full control effect; nearly all actives have a fitted effect of over 65% in size
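FLuc 10nM, D-luciferin 10uM, ATP 10uM, Mg acetate 10mM, Tris acetate pH 7.5, Tween/BSA; cpd qHTS; enzyme added last; CCD luminescence.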
HEK293 tox = kills HEK 293 cells; HEK 293 viability, ATP luminescence (CellTiter-Glo), 48-72 h; Potency, µM (highest dose often 115 µM), for inactives: top-dose activity change, negative = cytotoxicity, actives largely listed as inhibitors; hit rate 6.6% among 94,000; AID 1345083; note: % is set by controls: 0 for no effect and ±100 for the full control effect; nearly all actives have a fitted effect of over 60% in size
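HEK 293 seeded at 250 cells/well receive compound via pintool. After 48 or 72 hr at 37 degree Celsius, 5% CO2 and 95% humidity, CellTiter-Glo is dispensed and luminescence read following 10 min at room temperature.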
3T3 cytotox = cytotoxic compounds in NIH 3T3 cells | hit rate 4.3% among 94,000 | Potency, µM (doses to about 96.7 µM), inactives show top-dose activity change, negative = cytotoxicity, actives largely listed as inhibitors | NIH 3T3 viability, CellTiter-Glo ATP luminescence, 48-72 h | AID 1345082; note: % is set by controls: 0 for no effect and ±100 for the full control effect; nearly all actives have a fitted effect of over 55% in size
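ATP-dependent luminescence (CellTiter-Glo) served as the viability signal for NIH 3T3 cells treated with compound for 48 or 72 hr at 37 °C.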
FLuc SDR -ATP = stabilizes firefly luciferase without ATP; Potency, µM (series often up to 32.7 µM), inactives show at the top dose activation (signal gain), most hits filed as activators; Purified FLuc-C-HiBiT, Nano-Glo HiBiT luminescence, no ATP; hit rate 7.8% among 1,300; shares compounds with FLuc inh-1; note: nearly all actives have a fitted effect of over 55% in size
FLuc SDR ATP = firefly luciferase binding stabilization, ATP added. purified FLuc-C-HiBiT + ATP, HiBiT complementation luminescence. shares compounds with FLuc inh-1. Potency, µM (series often up to 32.7 µM), for the others: top-dose activation (gain of signal), usual class: activators. hit rate 8.7% among 1,300;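 note: signal reports ligand binding via conformational change of the enzyme rather than luciferase catalysis; % of control where 0% means no effect; nearly all actives have a fitted effect of over 55% in size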
FLuc inh-2 = blocks firefly luciferase enzymatic activity; shares compounds with FLuc inh-1; purified FLuc-C-HiBiT enzyme, luciferin luminescence; Potency, µM (top dose mostly 32.7 µM), inactives show at the top dose activity change, negative = inhibition, most hits filed as inhibitors; hit rate 42% among 1,300; AID 1963320; note: % is set by controls: 0 for no effect and ±100 for the full control effect; nearly all actives have a fitted effect of over 70% in size
* = called active by the depositor; [ ] = remark or other dose. Unless noted, calls come from the whole dose curve; as a rule, active = well fitted curve in the direction sought with a large enough effect; inconclusive = small, poorly fitted or top-dose-only effect, or another doubt; inactive = no such curve, though single readings can be large; an effect the other way counts as inactive or inconclusive. Potency is the fitted concentration of half-maximal effect.

Results for O=C1c2cnc(-c3ccc(F)cc3)nc2OCCN1CC1CC1 ?
FLuc SDR -ATP: inconclusive; FLuc SDR ATP: inconclusive; FLuc inh-2: 14.3µM*

What do the screens show for `CCC(=O)N1CCc2ccc(C(=O)NC3CCCCC3)cc21`?
hNpr1 antagonist: inconclusive; FLuc inh-1: 2.24µM*; HEK293 tox: -20.0%; 3T3 cytotox: -15.0%; FLuc SDR -ATP: inconclusive; FLuc SDR ATP: inconclusive; FLuc inh-2: inconclusive

How did O=C1c2cnc(-c3ccc(F)cc3F)nc2OCCN1CC1CC1 do in these assays?
FLuc SDR -ATP: 29.9%[49.3 µM]; FLuc SDR ATP: inconclusive; FLuc inh-2: inconclusive

Results for CCCCNc1nc(N)c2[nH]c(=O)n(Cc3ccc(OCCN(C)C)nc3)c2n1 ?
FLuc SDR -ATP: 11.3%; FLuc SDR ATP: 8.1%; FLuc inh-2: -4.8%

What do the screens show for `N#Cc1cccc(N2CCC3(CCC(=O)N(CC4CCCO4)C3)CC2)n1` (stereo not drawn)?
hNpr1 antagonist: 0.0%; FLuc inh-1: inactive; HEK293 tox: -4.9%; 3T3 cytotox: -19.0%

What do the screens show for `COc1ccc(C(=O)Nc2ccc3n(c2=O)C[C@H]2C[C@@H]3CN(C(=O)CCCC(=O)O)C2)cc1`?
hNpr1 antagonist: 4.4%; FLuc inh-1: 12.6µM*; HEK293 tox: 3.1%; 3T3 cytotox: 0.5%; FLuc SDR -ATP: inconclusive; FLuc SDR ATP: 19.0%; FLuc inh-2: inconclusive

Results for C[S+](=O)([O-])CCn1ncc2cc(OCc3cccc(-c4cccc(O)c4)c3)ccc21 ?
hNpr1 antagonist: inconclusive; FLuc inh-1: 3.98µM*; HEK293 tox: 70.8µM*; 3T3 cytotox: inconclusive; FLuc SDR -ATP: 24.7%[49.3 µM]; FLuc SDR ATP: 15.5%[49.3 µM]; FLuc inh-2: inconclusive

How did OC1CC(c2cc(N3CCc4c(Cl)cccc4C3)ncn2)C1 (stereo not drawn) do in these assays?
hNpr1 antagonist: 2.51µM*; FLuc inh-1: 1.26µM*; HEK293 tox: inconclusive; 3T3 cytotox: inconclusive; FLuc SDR -ATP: 17.9%; FLuc SDR ATP: inconclusive; FLuc inh-2: inconclusive

How did COc1ccc(Cl)cc1-c1ccc2c(c1)C(=O)N1CCN(C(=O)CO)C[C@@H]1C(=O)N2 do in these assays?
hNpr1 antagonist: 0.5%[70.6 µM]; FLuc inh-1: inactive; HEK293 tox: inconclusive; 3T3 cytotox: -6.6%[174 µM]

How did CC(C)(C)CCN1CCCC(COc2ccccc2C(=O)N2CCOCC2)C1 (stereo not drawn) do in these assays?
hNpr1 antagonist: -4.5%; FLuc inh-1: inactive; HEK293 tox: -4.1%; 3T3 cytotox: -4.2%

Results for OC1CCCN(c2ccc(-c3nc(-c4cccc(C(F)(F)F)c4)no3)cn2)C1 (stereo not drawn) ?
hNpr1 antagonist: 10µM*; FLuc inh-1: 1.58µM*; HEK293 tox: inconclusive; 3T3 cytotox: inconclusive; FLuc SDR -ATP: 14.9%; FLuc SDR ATP: 12.5%; FLuc inh-2: inconclusive

How did CCNC(=O)N1CCC(Oc2ccccc2-c2nc(-c3cnccn3)no2)C1 (stereo not drawn) do in these assays?
hNpr1 antagonist: -0.3%; FLuc inh-1: inactive; HEK293 tox: -2.8%; 3T3 cytotox: -5.8%

How did COc1ccc(NC(=O)N2CCc3c(C(=O)N(C)C)cccc32)cc1 do in these assays?
hNpr1 antagonist: 3.98µM*; FLuc inh-1: 0.251µM*; HEK293 tox: inconclusive; 3T3 cytotox: inconclusive; FLuc SDR -ATP: inconclusive; FLuc SDR ATP: 0.157µM*; FLuc inh-2: 0.111µM*

Results for O=C(NCCC1CCN(C(=O)Nc2cc(F)cc(F)c2)CC1)c1ccc(F)cc1 ?
hNpr1 antagonist: -22.5%; FLuc inh-1: 14.1µM*; HEK293 tox: inconclusive; 3T3 cytotox: inconclusive; FLuc SDR -ATP: 16.8%; FLuc SDR ATP: 11.4%; FLuc inh-2: -17.7%

How did CC(C)C[C@@H](NC(=O)C1=C[C@@H](NC(=O)Nc2cccc(F)c2)[C@@H](O)[C@H](O)C1)C(N)=O do in these assays?
hNpr1 antagonist: 2.2%[70.6 µM]; FLuc inh-1: inactive; HEK293 tox: -5.4%[172 µM]; 3T3 cytotox: -20.1%[174 µM]

Results for CCn1cnnc1CC1CCN(C(=O)c2cc(-c3ccc(C)c(C)c3)nc3ccccc23)CC1 ?
hNpr1 antagonist: -15.6%; FLuc inh-1: 7.94µM*; HEK293 tox: inconclusive; 3T3 cytotox: 39.8µM*; FLuc SDR -ATP: inconclusive; FLuc SDR ATP: inconclusive; FLuc inh-2: 2.79µM*

Results for Cn1c(Cn2ccnc2)nnc1C1CCCN(c2ncccc2C(N)=O)C1 (stereo not drawn) ?
hNpr1 antagonist: -2.2%; FLuc inh-1: inactive; HEK293 tox: inactive; 3T3 cytotox: 4.4%

Results for CN1CCc2nc(N3CCN(C(=O)CCC4CCCC4)CC3)sc2C1 ?
hNpr1 antagonist: -10.4%; FLuc inh-1: inconclusive; HEK293 tox: inconclusive; 3T3 cytotox: -13.8%

How did Cc1cc(C)cc(NC(=O)C2CCN(C(=O)c3ncn4c3COC(c3ccc(F)cc3)C4)CC2)c1 (stereo not drawn) do in these assays?
hNpr1 antagonist: -2.8%; FLuc inh-1: inconclusive; HEK293 tox: 4.6%; 3T3 cytotox: 1.1%

How did CC(=O)Nc1cccc(-c2ccc(COc3ccc4c(cnn4CCC(=O)O)c3)cc2)c1 do in these assays?
hNpr1 antagonist: -13.3%[70.6 µM]; FLuc inh-1: 0.708µM*; HEK293 tox: inconclusive; 3T3 cytotox: inconclusive; FLuc SDR -ATP: inconclusive; FLuc SDR ATP: inconclusive; FLuc inh-2: 1.01µM*

What do the screens show for `Cc1ccc(-c2cc(-c3ccncc3)c3cncn3c2)cn1`?
hNpr1 antagonist: 0.2%[70.6 µM]; FLuc inh-1: inactive; HEK293 tox: inconclusive; 3T3 cytotox: inconclusive

How did Cc1cc(NCCc2cnccn2)nc(-c2ccccc2O)n1 do in these assays?
hNpr1 antagonist: 0.3%; FLuc inh-1: 10µM*; HEK293 tox: inconclusive; 3T3 cytotox: inconclusive; FLuc SDR -ATP: 16.4%; FLuc SDR ATP: 12.6%; FLuc inh-2: -16.7%

What do the screens show for `O=C(C1CCCC1)N1CCCC1c1nc(C2CCOCC2)no1` (stereo not drawn)?
hNpr1 antagonist: 23.2%; FLuc inh-1: inactive; HEK293 tox: -10.0%; 3T3 cytotox: -15.1%

How did Cc1ccc2nc(C3CCN(Cc4ccccc4)CC3)[nH]c(=O)c2c1 do in these assays?
hNpr1 antagonist: 2.9%; FLuc inh-1: inactive; HEK293 tox: -7.4%; 3T3 cytotox: 3.0%

Results for CC(C)c1ccc(N2C(=S)N[C@H]3[C@@H](O)[C@H](O)C[C@@H](C(=O)N(C)Cc4ccccc4)[C@H]32)cc1 ?
hNpr1 antagonist: -24.7%; FLuc inh-1: 3.16µM*; HEK293 tox: 39.8µM*; 3T3 cytotox: 35.5µM*; FLuc SDR -ATP: 9.9%; FLuc SDR ATP: 11.1µM*; FLuc inh-2: 11.1µM*
